# How the values were obtained:
# [1] = target: T1, Aspartate--tRNA(Asp/Asn) ligase (Mycobacterium tuberculosis (strain ATCC 25618 / H37Rv)) (UniProt P9WFW3); test: Assay for Asp RNA synthetase-1 from Mycobacterium tuberculosis; format: functional; design: scale not given: direction of the effect not stated beside the values; settings: 30 µM; note: in the data most compounds retested in dose-response had high values
# T1 sequence (whole entry): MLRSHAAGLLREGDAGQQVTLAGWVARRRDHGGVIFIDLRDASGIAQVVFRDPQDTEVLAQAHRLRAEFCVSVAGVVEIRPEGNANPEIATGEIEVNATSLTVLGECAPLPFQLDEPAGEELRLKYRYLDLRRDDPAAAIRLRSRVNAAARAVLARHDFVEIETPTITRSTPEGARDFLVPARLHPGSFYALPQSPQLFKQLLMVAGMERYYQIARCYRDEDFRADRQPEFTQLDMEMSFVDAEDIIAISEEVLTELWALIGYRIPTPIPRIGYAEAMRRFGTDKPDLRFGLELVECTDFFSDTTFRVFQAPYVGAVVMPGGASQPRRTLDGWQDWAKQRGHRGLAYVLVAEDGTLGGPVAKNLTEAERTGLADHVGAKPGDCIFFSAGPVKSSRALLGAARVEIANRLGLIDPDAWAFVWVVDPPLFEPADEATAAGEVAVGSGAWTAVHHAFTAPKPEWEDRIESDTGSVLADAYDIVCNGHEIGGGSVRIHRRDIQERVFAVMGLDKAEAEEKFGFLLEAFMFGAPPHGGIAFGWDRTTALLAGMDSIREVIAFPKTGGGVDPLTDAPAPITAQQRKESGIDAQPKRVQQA
# [2] = target: Shiga toxin 2 (Escherichia coli O157:H7) (UniProt P09385+P09386); test: E. coli 0.157:H7 Shiga Toxin SOP - stx2 screening assay; format: functional; design: scale not given: direction of the effect not stated beside the values; settings: 30 µM
SMILES,Percent Effect [1] [%],Percent Effect [2] [%]
COCCN1C(=O)CC(N2CCN(c3ccc(OC)cc3)CC2)C1=O (stereo unspecified),-5.68,3.53
O=C(c1ccncc1)N1CCC(O)(Cn2ccc3ccncc32)CC1,-0.194,-14.9
Cn1cc(C(=O)N2CC[C@@H]3[C@@H]2CCN3Cc2cccc(F)c2)cn1,-0.0764,0.579
CCNC(c1ccc(OC)cc1)c1cccnc1 (stereo unspecified),1.53,1.33
COc1ccc(CNC2CCN(CCc3ccncc3)CC2)cc1O,5.98,-49.6
Cc1cnn(CC2CCCN2CC(=O)N(C)Cc2ccc(C)o2)c1 (stereo unspecified),0.457,-11.2
O=C(CN1CCC(c2ccnn2CCO)CC1)NCC1CC1,-6.54,-19.2
CC(C)(C)c1cn2nc(N3CCOC(Cn4cncn4)C3)sc2n1 (stereo unspecified),-2.01,-8.88
CN(C)CC(=O)N1CCOC2(CCCN(c3ncccc3F)C2)C1 (stereo unspecified),1.93,-5.68
CSCC(=O)N1CCCC(n2ccnc2C(C)C)C1 (stereo unspecified),-2.84,28.1
CC1CCN(CCNC(=O)c2ccccc2N2CCOCC2)CC1,2.6,-16.9
COc1cccc(N2CCN(CC(O)c3ccc(C)cc3)CC2)c1 (stereo unspecified),8.45,10.4
CC(C)c1noc(CCC(=O)NCC2CCS(=O)(=O)C2)n1 (stereo unspecified),-3.63,-17.1
CCN1CCn2c(C)cnc2C12CCN(C(=O)CC(C)C)CC2,1.31,-0.923
Cc1occc1C(=O)N1CCC2(CCCN(CC3CCC3)C2=O)C1 (stereo unspecified),-2.62,-2.14
CC(=O)N1CCC(Oc2ccc(Cl)cn2)CC1,-6.73,-4.66
CN(C)CC(=O)N1CCC2(CCN(Cc3ccccn3)C2=O)C1 (stereo unspecified),-3.07,9.53
Cc1cc(CN2CCN(C(=O)NC(C)Cn3ccnc3)CC2)no1 (stereo unspecified),-1.75,21

# Reference: ChEMBL document CHEMBL3988442, “University of Dundee, Small-Polar-MMV Screening Library” (2021)
